Results taken from PubChem BioAssay (NCI).
Compounds without any hit were thinned out: in the full panel of roughly 79,000, 15% have a hit. Active and inactive are the calls of the source. No stated cut-off is given here; in the data, active means growth inhibition above about 70%; inactive means the rest.

What was measured:
[1] = NCI Yeast Anticancer Drug Screen. Data for the rad52 strain (AID 147);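 further: 0% = growth of vehicle-treated control cultures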; conditions: S. cerevisiae rad52 mutant growth inhibition, stronger effect = higher value
How it was run: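 Measured: yeast growth inhibition. System: strain with a defined DNA damage repair alteration. Reference: vehicle-treated control cultures.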

[2] = NCI Yeast Anticancer Drug Screen. Data for the wt1 strain (AID 149);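 further: 0% = growth of vehicle-treated wt1 cultures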; conditions: S. cerevisiae wt1 strain (SPY 50644) growth inhibition, stronger effect = higher value
How it was run: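 Measured: growth of wt1 yeast under compound versus vehicle treatment, reported as inhibition.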

[3] = NCI Yeast Anticancer Drug Screen. Data for the rad50EPP+ strain (AID 151);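 further: 0% = growth of vehicle-treated control cultures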; conditions: S. cerevisiae rad50 mutant strain, stronger effect = higher value
How it was run: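 One strain with a rad50 alteration (rad50EPP+) was compound-treated, its growth then compared to that of vehicle controls.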

[4] = NCI Yeast Anticancer Drug Screen. Data for the mgt1 strain (AID 153); conditions: S. cerevisiae mgt1 mutant growth inhibition, stronger effect = higher value
How it was run: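 After exposure of the mgt1 yeast mutant to compound, growth was measured and reported as inhibition compared with vehicle controls.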

[5] = NCI Yeast Anticancer Drug Screen. Data for the rad50 strain (AID 155);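 further: 0% = growth of vehicle-only cultures of the same strain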; conditions: S. cerevisiae rad50 strain growth inhibition, stronger effect = higher value
How it was run: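 Growth of the mutant yeast was measured after compound exposure and referenced to vehicle-treated cultures.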

[6] = NCI Yeast Anticancer Drug Screen. Data for the mec2-1 strain (AID 157); conditions: S. cerevisiae mec2-1 strain, stronger effect = higher value
How it was run: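 Test agents were screened against the mec2-1 yeast strain, with defined DNA repair or cell cycle alteration. Growth was scored as inhibition against vehicle-only controls.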

[7] = NCI Yeast Anticancer Drug Screen. Data for the rad14 strain (AID 159);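 further: 0% = growth of vehicle-treated control cultures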; conditions: S. cerevisiae rad14 strain growth inhibition, stronger effect = higher value
How it was run: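 Here, inhibition of yeast growth was measured after compound exposure, using a strain with a genetic defect in DNA damage repair and vehicle-treated cultures as the reference.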

[8] = NCI Yeast Anticancer Drug Screen. Data for the sgs1 mgt1 strain (AID 161);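 further: 0% = growth of cultures given vehicle only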; conditions: S. cerevisiae sgs1 mgt1 strain, stronger effect = higher value
How it was run: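 Read-out: growth inhibition vs vehicle controls. Cells: mutant yeast strain deficient in DNA damage repair.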

[9] = NCI Yeast Anticancer Drug Screen. Data for the cln2 rad14 strain (AID 165);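 further: 0% = growth equal to vehicle treated cultures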; conditions: S. cerevisiae cln2 rad14 strain, stronger effect = higher value
How it was run: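 Growth of compound-exposed yeast (cln2 rad14 genotype) measured and expressed as inhibition relative to vehicle.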

[10] = NCI Yeast Anticancer Drug Screen. Data for the bub3 strain (AID 167); conditions: S. cerevisiae bub3 mutant strain, stronger effect = higher value
How it was run: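 Whole-cell yeast assay. The mutant strain was incubated with compounds, and growth inhibition was determined by comparison with vehicle-treated cells.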

[11] = NCI Yeast Anticancer Drug Screen. Data for the wt2 strain (AID 169);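 further: 0% = growth of vehicle-treated yeast cultures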; conditions: S. cerevisiae wt2 strain growth inhibition, stronger effect = higher value
How it was run: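 Genetically defined yeast strains from a DNA-repair/cell-cycle panel were used. Compound-exposed yeast growth was measured, and the inhibition was calculated relative to vehicle treatment.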

[12] = NCI Yeast Anticancer Drug Screen. Data for the mlh1 strain (AID 171);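 further: 0% = growth of vehicle-treated control cultures of the same strain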; conditions: S. cerevisiae mlh1 strain growth inhibition, stronger effect = higher value
How it was run: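 Here the genetically defined yeast mutant is grown with each compound, and the extent to which its growth falls below that of vehicle-exposed cells is reported.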

[13] = NCI Yeast Anticancer Drug Screen. Data for the mlh1 rad18 strain (AID 175); conditions: S. cerevisiae mlh1 rad18 strain growth inhibition, stronger effect = higher value
How it was run: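 In this whole-cell yeast screen, a strain with altered DNA damage repair is challenged with compound, and its growth is measured against matched vehicle-treated controls.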

[14] = NCI Yeast Anticancer Drug Screen. Data for the rad18 strain (AID 177); conditions: S. cerevisiae rad18 mutant growth inhibition, stronger effect = higher value
How it was run: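 Screen uses a yeast strain with a defined lesion in DNA damage repair; compound effect is read as loss of growth compared to untreated vehicle cultures.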

[15] = NCI Yeast Anticancer Drug Screen. Data for the CLN2oe strain (AID 163);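 further: 0% = growth of vehicle-only control cultures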; conditions: S. cerevisiae CLN2oe strain, stronger effect = higher value
How it was run: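 Here, growth inhibition in a cell-cycle-altered yeast strain after compound exposure was quantified against vehicle control growth.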

[16] = NCI Yeast Anticancer Drug Screen. Data for the sgs1 strain (AID 173);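 further: 0% = growth of vehicle-only control cultures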; conditions: S. cerevisiae sgs1 mutant, stronger effect = higher value
How it was run: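 Relative growth inhibition, referenced to vehicle, was determined in a yeast strain with a defined alteration affecting DNA damage repair or cell cycle control after compound exposure.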

[17] = at 5.0 µM (retest, dose inferred, filed as 0.5)
[18] = at 50.0 µM (retest, dose inferred, filed as 5.0)

Measured: growth inhibition

COc1ccc(/C=C/C(=O)C(C)(C)Br)cc1
inactive: [1]; at 1.2 µM 45% | [2]; at 1.2 µM 4% | [2]; at 3.7 µM 12% | [2]; at 11.0 µM 15% | [2]; at 33.0 µM 19% | [2]; at 100.0 µM 33% | [4]; at 1.2 µM 0% | [4]; at 3.7 µM 9% | [4]; at 11.0 µM 18% | [4]; at 33.0 µM 27% | [5]; at 1.2 µM 41% | [6]; at 1.2 µM 24% | [6]; [17] 11% | [7]; at 1.2 µM 28% | [7]; at 3.7 µM 69% | [9]; [17] 52% | [10]; at 1.2 µM -9% | [10]; at 3.7 µM -7% | [10]; [17] 26% | [10]; at 11.0 µM 4% | [10]; at 33.0 µM 25% | [11]; at 1.2 µM 2% | [11]; at 3.7 µM 10% | [11]; at 11.0 µM 26% | [11]; at 33.0 µM 37% | [12]; at 1.2 µM 5% | [12]; at 3.7 µM 19% | [12]; at 11.0 µM 33% | [12]; at 33.0 µM 54%
active: [1]; at 3.7 µM 89% | [1]; at 11.0 µM 95% | [1]; at 33.0 µM 97% | [1]; at 100.0 µM 98% | [3]; at 1.2 µM 79% | [3]; at 3.7 µM 93% | [3]; at 11.0 µM 96% | [3]; at 33.0 µM 97% | [3]; at 100.0 µM 98% | [4]; at 100.0 µM 71% | [5]; at 3.7 µM 74% | [5]; [17] 75% | [5]; at 11.0 µM 88% | [5]; at 33.0 µM 93% | [5]; [18] 96% | [5]; at 50.0 µM 94.5% | [5]; at 100.0 µM 96% | [6]; at 3.7 µM 71% | [6]; at 11.0 µM 96% | [6]; at 33.0 µM 97% | [6]; [18] 98% | [6]; at 50.0 µM 96.6% | [6]; at 100.0 µM 97% | [7]; at 11.0 µM 93% | [7]; at 33.0 µM 96% | [7]; at 100.0 µM 99% | [8]; [17] 86% | [8]; [18] 97% | [8]; at 50.0 µM 93.7% | [9]; [18] 92% | [9]; at 50.0 µM 91.5% | [10]; [18] 99% | [10]; at 50.0 µM 73.3% | [10]; at 100.0 µM 82% | [11]; at 100.0 µM 89% | [12]; at 100.0 µM 94% | [13]; [17] 89% | [13]; [18] 99% | [13]; at 50.0 µM 94.4% | [14]; at 1.2 µM 96% | [14]; at 3.7 µM 97% | [14]; at 11.0 µM 97% | [14]; at 33.0 µM 97% | [14]; at 100.0 µM 98%

O=C(N=Nc1ccccc1Cl)NNc1ccccc1Cl
inactive: [1]; at 1.2 µM 25% | [1]; at 3.7 µM 19% | [1]; at 11.0 µM 13% | [1]; at 33.0 µM 28% | [1]; at 100.0 µM 26% | [2]; at 1.2 µM 4% | [2]; at 3.7 µM 2% | [2]; at 11.0 µM 0% | [2]; at 33.0 µM 5% | [2]; at 100.0 µM 6% | [3]; at 1.2 µM 17% | [3]; at 3.7 µM 19% | [3]; at 11.0 µM 26% | [3]; at 33.0 µM 39% | [3]; at 100.0 µM 20% | [4]; at 1.2 µM -5% | [4]; at 3.7 µM -5% | [4]; at 11.0 µM 3% | [4]; at 33.0 µM -18% | [4]; at 100.0 µM -2% | [5]; at 1.2 µM 8% | [5]; at 3.7 µM 8% | [5]; [17] -15% | [5]; at 11.0 µM -15% | [5]; at 33.0 µM 14% | [5]; [18] 16% | [5]; at 50.0 µM 44.5% | [5]; at 100.0 µM 13% | [6]; at 1.2 µM -1% | [6]; at 3.7 µM 1% | [6]; [17] -15% | [6]; at 11.0 µM 7% | [6]; at 33.0 µM 6% | [6]; [18] 38% | [6]; at 50.0 µM 21.1% | [6]; at 100.0 µM 12% | [7]; at 1.2 µM -3% | [7]; at 3.7 µM -9% | [7]; at 11.0 µM -2% | [7]; at 33.0 µM 5% | [7]; at 100.0 µM 11% | [15]; at 1.2 µM 7% | [15]; at 3.7 µM -3% | [15]; at 11.0 µM 6% | [15]; at 33.0 µM 22% | [15]; at 100.0 µM 27% | [9]; [17] -25% | [9]; [18] 45% | [9]; at 50.0 µM 47.1% | [10]; at 1.2 µM 2% | [10]; at 3.7 µM 18% | [10]; [17] -40% | [10]; at 11.0 µM 13% | [10]; at 33.0 µM 15% | [10]; [18] 69% | [10]; at 50.0 µM 49.1% | [10]; at 100.0 µM 11% | [12]; at 1.2 µM 0% | [12]; at 3.7 µM -4% | [12]; at 11.0 µM 2% | [12]; at 33.0 µM 5% | [12]; at 100.0 µM 4% | [13]; [17] -7% | [13]; [18] 41% | [13]; at 50.0 µM 21.6% | [14]; at 1.2 µM 16% | [14]; at 3.7 µM 13% | [14]; at 11.0 µM 8% | [14]; at 33.0 µM 3% | [14]; at 100.0 µM 7%

S=C(Nc1ccc(Cl)cc1)SC1CCCCC1
inactive: [1]; at 1.2 µM 6% | [1]; at 3.7 µM 24% | [1]; at 11.0 µM 34% | [2]; at 1.2 µM 7% | [2]; at 3.7 µM 0% | [2]; at 11.0 µM 47% | [3]; at 1.2 µM 7% | [3]; at 3.7 µM 22% | [3]; at 11.0 µM 61% | [4]; at 1.2 µM 16% | [4]; at 3.7 µM 40% | [4]; at 11.0 µM 33% | [5]; at 1.2 µM -4% | [5]; at 3.7 µM 9% | [5]; [17] 12% | [5]; [18] 65% | [6]; at 1.2 µM -17% | [6]; at 3.7 µM 7% | [6]; [17] 1% | [6]; [18] 40% | [7]; at 1.2 µM -24% | [7]; at 3.7 µM -20% | [7]; at 11.0 µM 27% | [8]; [17] 18% | [9]; [17] -6% | [9]; [18] 31% | [10]; at 1.2 µM -18% | [10]; at 3.7 µM -36% | [10]; [17] 17% | [10]; at 11.0 µM 25% | [10]; [18] 51% | [11]; at 1.2 µM -35% | [11]; at 3.7 µM -22% | [12]; at 1.2 µM 4% | [12]; at 3.7 µM 19% | [12]; at 11.0 µM 50% | [16]; at 1.2 µM 0% | [16]; at 3.7 µM 2% | [16]; at 11.0 µM 51% | [13]; [17] -2% | [14]; at 1.2 µM -8% | [14]; at 3.7 µM -7% | [14]; at 11.0 µM 48%
active: [1]; at 33.0 µM 96% | [1]; at 100.0 µM 98% | [2]; at 33.0 µM 98% | [2]; at 100.0 µM 98% | [3]; at 33.0 µM 98% | [3]; at 100.0 µM 98% | [4]; at 33.0 µM 98% | [4]; at 100.0 µM 99% | [5]; at 11.0 µM 96% | [5]; at 33.0 µM 99% | [5]; at 50.0 µM 83.2% | [5]; at 100.0 µM 99% | [6]; at 11.0 µM 93% | [6]; at 33.0 µM 99% | [6]; at 50.0 µM 85.5% | [6]; at 100.0 µM 96% | [7]; at 33.0 µM 97% | [7]; at 100.0 µM 97% | [8]; [18] 79% | [8]; at 50.0 µM 86.5% | [9]; at 50.0 µM 87.7% | [10]; at 33.0 µM 93% | [10]; at 50.0 µM 83% | [10]; at 100.0 µM 98% | [11]; at 11.0 µM 78% | [11]; at 33.0 µM 99% | [11]; at 100.0 µM 98% | [12]; at 33.0 µM 98% | [12]; at 100.0 µM 99% | [16]; at 33.0 µM 98% | [16]; at 100.0 µM 98% | [13]; [18] 91% | [13]; at 50.0 µM 91.8% | [14]; at 33.0 µM 97% | [14]; at 100.0 µM 98%
